Values without a mark were called inactive. Inconclusive results are not listed. Entries that show only a call come without a potency. Activity calls are given as the source filed them. Unless noted, calls follow the shape of the dose curve; as a rule, active = well fitted curve in the direction sought with a large enough effect in the repeat runs; inconclusive = weak or mixed curves; inactive = no such curve, though single readings can be large; an effect the other way counts as inactive or inconclusive.
What was measured:
[1] = qHTS assay for small molecule agonists of the p53 signaling pathway (AID 651631; calls by dose curve; also: nearly all actives have a fitted effect of over 15% in size)
Summary of the method: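 Stably transfected HCT-116 cells (beta-lactamase behind p53 response elements) get compounds after a 5 h settling period; 16 h later at 37 °C, FRET substrate is loaded and fluorescence read after 2 h.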

[2] = qHTS assay for small molecules that induce genotoxicity in human embryonic kidney cells expressing luciferase-tagged ATAD5 (AID 651632); also: nearly all actives have a fitted effect of over 15% in size
Summary of the method: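 Luminescent reporter readout, HEK293T ATAD5-luc line: 16 hr drug exposure (37C, 5% CO2) followed by Amplite, 30 min RT.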

[3] = qHTS assay for small molecule agonists of the p53 signaling pathway - cell viability (AID 651633; calls by dose curve;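 also: p53RE-bla HCT reporter cells with a stable beta-lactamase p53 reporter; series mostly up to about 83 µM; nearly all actives have a fitted effect of over 30% in size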)
Summary of the method: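 p53RE-bla cells were treated with compound for 16 hours at 37 C. Cytotoxicity was then measured as CellTiter-Glo luminescence after 30 min at room temperature.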

[4] = qHTS assay for small molecules that induce genotoxicity in human embryonic kidney cells expressing luciferase-tagged ATAD5 - cell viability (AID 651634; calls by dose curve; also: nearly all actives have a fitted effect of over 25% in size)
Summary of the method: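 Viability read: CellTiter-Fluor fluorescence, 30 min at 37C. Cells: HEK293T, luciferase-tagged ATAD5. Exposure: 15.5 hr, 37C, 5% CO2, compound or DMSO vehicle.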

[5] = qHTS assay for small molecule disruptors of the mitochondrial membrane potential - cell viability (AID 720634; calls by dose curve;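 also: human HepG2 liver cancer cells; series mostly up to about 83 µM; nearly all actives have a fitted effect of over 20% in size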)
Summary of the method: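 HepG2, 1 hr compound, 37 C. ATP luminescence via CellTiter-Glo, 30 min RT, same well as m-MPI.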

[6] = qHTS assay for small molecule disruptors of the mitochondrial membrane potential (AID 720635); also: potency is read from the fitted curve at half-maximal effect
Summary of the method: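 HepG2 cells exposed to compound 1 hr at 37C, then Mito-MPS dye 30 min. Ratio read of aggregate (540/590 nm) versus monomer (490/535 nm) fluorescence.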

[7] = qHTS assay to test for compound auto fluorescence at 590 nm (red) in HepG2 cells (AID 720674)
Summary of the method: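 HepG2 cells, 2,000 per well in MEM with 10% FBS, attached overnight at 37 C, then got 23 nL compound or DMSO. After 1 hr at 37 C, 5% CO2, red fluorescence was read at 540/590 nm against Rose Bengal sodium as reference.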

[8] = qHTS assay to test for compound auto fluorescence at 535 nm (green) in HepG2 cells (AID 720675)
[9] = qHTS assay to test for compound auto fluorescence at 460 nm (blue) in HEK293 cells (AID 720678)
Summary of the method: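 HEK293 cells (2,000 per well, medium with 10% dialyzed FBS) attached for 4-5 hr at 37C, then received compound and stood overnight at 37C, 5% CO2. Blue fluorescence was read at Ex/Em 405/460 nm and expressed relative to triamterene.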

[10] = qHTS assay to test for compound auto fluorescence at 590 nm (red) in HEK293 cells (AID 720679)
Summary of the method: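 HEK293 cells (2,000/well, medium with 10% dialyzed FBS) attached for 4-5 hr at 37C, received 23 nL compound and were incubated overnight at 37C, 5% CO2. Red fluorescence was then read at 540/590nm Ex/Em, referenced to Rose Bengal sodium.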

| SMILES | Potency [1] | Potency [2] | Potency [3] | Potency [4] | Potency [5] | Potency [6] | outcome [7] | outcome [8] | outcome [9] | outcome [10] |
| --- | --- | --- | --- | --- | --- | --- | --- | --- | --- | --- |
| Oc1ccccc1C=NCc1ccccc1 | inactive | inactive | inactive | inactive | inactive | 21.1 µM (active) | inactive | inactive | inactive | – |
| COc1nc(C)nc(NC(=O)NS(=O)(=O)c2ccccc2OCCCl)n1 | inactive | inactive | inactive | inactive | inactive | inactive | inactive | inactive | inactive | inactive |
| CCN(CC)C(=O)N(CC)CC | inactive | inactive | inactive | inactive | inactive | inactive | inactive | inactive | inactive | inactive |
| CCCCC1CCC(=O)O1 (configuration not stated) | inactive | inactive | inactive | inactive | inactive | inactive | inactive | inactive | inactive | inactive |
| CCOC(=O)c1ccccc1O | inactive | inactive | inactive | inactive | inactive | inactive | inactive | inactive | inactive | inactive |
| CCCCCOc1ccc(C2SC(=O)NC2=O)cc1OCC (configuration not stated) | inactive | inactive | inactive | inactive | inactive | 29.8 µM (active) | inactive | inactive | inactive | inactive |
| O=Cc1ccc(F)c(Br)c1 | inactive | inactive | inactive | inactive | inactive | inactive | inactive | inactive | inactive | – |
| Cc1ccc(C=O)s1 | inactive | inactive | inactive | inactive | inactive | inactive | inactive | inactive | inactive | – |
| Cc1c(C(=O)NCCO)[n+](=O)c2ccccc2n1[O-] | inactive | inactive | inactive | inactive | inactive | inactive | inactive | inactive | inactive | – |
| OCc1ccccc1O | inactive | inactive | inactive | inactive | inactive | inactive | inactive | inactive | inactive | inactive |
| CN(CC1(C)CCCO1)S(=O)(=O)c1ccc(Cl)c(S(N)(=O)=O)c1 (configuration not stated) | inactive | inactive | inactive | inactive | inactive | inactive | inactive | inactive | inactive | inactive |
| CC(C)S | inactive | inactive | inactive | inactive | inactive | inactive | inactive | inactive | inactive | inactive |
| FC(F)(F)C(Cl)(Cl)Cl | inactive | inactive | inactive | inactive | inactive | inactive | inactive | inactive | inactive | – |
| C[C@]12CCC(=O)C=C1CC[C@@H]1[C@@H]2CC[C@@]2(C)[C@H]1CC[C@]2(O)C(=O)CO | inactive | inactive | inactive | inactive | inactive | – | inactive | – | inactive | inactive |
| CO[Si](C)(C)OC | inactive | – | inactive | inactive | inactive | – | inactive | inactive | – | inactive |
| Nc1ccc2ccccc2c1S(=O)(=O)O | inactive | – | inactive | inactive | inactive | inactive | inactive | inactive | – | inactive |
| CC/C=C\CCOC(=O)C(C)C | inactive | inactive | inactive | inactive | inactive | – | inactive | – | inactive | inactive |
| CN(C)CC[C@@H](c1ccc(Cl)cc1)c1ccccn1 | inactive | – | inactive | inactive | inactive | inactive | inactive | inactive | – | inactive |
| COC(=O)N[C@H](C(=O)N[C@@H](Cc1ccccc1)[C@@H](O)CN(Cc1ccc(-c2ccccn2)cc1)NC(=O)[C@@H](NC(=O)OC)C(C)(C)C)C(C)(C)C | inactive | inactive | inactive | inactive | – | – | inactive | inactive | inactive | – |
| CCOc1ccc2nc(N)sc2c1 | inactive | – | inactive | – | – | – | inactive | inactive | inactive | inactive |
| C1CCOC1 | inactive | – | inactive | – | – | – | inactive | – | inactive | inactive |
| CN1CCN(c2c(F)cc3c(=O)c(C(=O)O)cn(CCF)c3c2F)CC1 | inactive | – | inactive | – | inactive | inactive | inactive | inactive | inactive | inactive |
| C[C@@H]1CN(c2c(F)c(F)c3c(=O)c(C(=O)O)cn(C4CC4)c3c2F)C[C@H](C)N1 | – | inactive | inactive | inactive | inactive | inactive | inactive | inactive | inactive | – |
| COc1cc(Cl)ccc1Cl | inactive | inactive | inactive | inactive | inactive | – | inactive | inactive | – | inactive |
| O=C1C=CC(=O)O1 | inactive | inactive | inactive | inactive | inactive | – | inactive | inactive | – | inactive |
| CCCCCCCCOC(=O)CCCCCCCCC(=O)OCCCCCCCC | inactive | inactive | inactive | inactive | inactive | – | inactive | – | inactive | inactive |
